# A selection: hits, their analogues and other compounds. The true share with any hit is near 3.3%.
# p47phox inh – p47phox (human) inhibition; p47phox/p22phox peptide binding, fluorescence polarization, 2 h; P14598; actives 0.53% (n = 220,000); inhibition, % at 24.7 µM
# Target sequence (P14598 whole entry, looked up): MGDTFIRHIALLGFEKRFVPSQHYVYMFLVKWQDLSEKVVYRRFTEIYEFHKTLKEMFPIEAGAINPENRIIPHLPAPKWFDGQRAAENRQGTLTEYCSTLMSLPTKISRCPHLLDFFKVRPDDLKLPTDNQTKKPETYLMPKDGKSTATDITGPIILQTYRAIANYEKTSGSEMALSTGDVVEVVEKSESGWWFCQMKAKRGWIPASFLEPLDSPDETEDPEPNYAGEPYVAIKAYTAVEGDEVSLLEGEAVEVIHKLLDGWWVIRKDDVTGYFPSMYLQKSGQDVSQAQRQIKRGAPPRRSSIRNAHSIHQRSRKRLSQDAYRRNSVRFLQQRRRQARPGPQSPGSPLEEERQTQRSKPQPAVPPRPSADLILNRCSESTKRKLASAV
# Mcl1-Noxa inh – Mcl-1/Noxa interaction inhibition; inhibition, % at 21.7 µM; actives 1.5% (n = 220,000); TR-FRET Mcl-1/Noxa peptide binding, 2 h;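 active = compounds that cut the protein-peptide binding signal by more than 50% relative to plate controls in a single-dose test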;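 also: His-tagged Mcl-1 with rhodamine Noxa BH3 peptide and terbium anti-His antibody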
# Mcl1 Bid PPI – Mcl-1/Bid interaction inhibition; TR-FRET Mcl-1/Bid-Dy647 peptide binding, 1536-well; inhibition, % at 21.7 µM; actives 0.97% (n = 220,000);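 active = compounds that cut the binding signal by more than half at the single screening dose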;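 also: His-tagged Mcl-1 with europium anti-His antibody binding Bid BH3 peptide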
# eIF4E-4G inh – inhibitors of eIF4E and eIF4G interaction in translation initiation; P63073+Q04637; inhibition, % at 21.7 µM; TR-FRET eIF4E-eIF4GI(517-606) binding, 2 h; AID 782; actives 0.37% (n = 220,000)
# Bim-Mcl-1 – inhibitors of Bim-Mcl-1 interaction, human | Q07820 | Bead-based flow cytometry, Bim peptide-Mcl-1 binding | inhibition, % at 10 µM | actives 0.1% (n = 190,000); in the data active = inhibition above about 40%
# 14-3-3 Bad inh – disrupts binding of bovine 14-3-3 zeta to phospho-Bad peptide; P63103; actives 0.71% (n = 220,000); inhibition, % at 21.7 µM; TR-FRET 14-3-3zeta/Dy647-pBad peptide displacement, 1 h;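 active = inhibition above about 70%, limit read from the data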
# Numbers stand for hits; – = inactive; · = not tested or not shown; + = active, no number; [ ] = another dose, or the depositor's remark.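 The calls were made as follows, unless noted: active = inhibition above about 30% (limit read from the data); inactive = the rest.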
SMILES,p47phox inh,Mcl1-Noxa inh,Mcl1 Bid PPI,eIF4E-4G inh,Bim-Mcl-1,14-3-3 Bad inh
CC1=CC(C)(C)Nc2ccccc21,–,67,–,–,–,–
CNC(=O)NC(=O)COC(=O)c1ccccc1OCc1ccccc1,–,54.5,–,–,–,–
FC(F)(F)c1cccc(N2CCN(CC3CC=CCC3)CC2)c1 (centres undefined),–,–,–,–,–,–
Nc1nnn(CC(=O)N/N=C/C=C/c2ccccc2)n1,–,–,–,–,·,–
CN(C)S(=O)(=O)c1cc(C(=O)NCC2CCCO2)c(Cl)cc1Cl (centres undefined),–,–,–,–,–,–
COc1ccc(/C=N/NC(=O)c2ccc(CN3c4cccc5cccc(c45)S3(=O)=O)cc2)cc1,–,–,–,–,–,–
COc1ccc(-c2cc(C(=O)Nc3cc(OC)cc(C(=O)Nc4cccc(C(F)(F)F)c4)c3)[nH]n2)cc1,–,–,–,–,·,–
CCNC(=O)c1cc(S(=O)(=O)N(C)C)c(Cl)cc1Cl,–,–,72.1,–,–,87.8
Cc1ccccc1Nc1nc(-c2cccnc2)nc2ccccc12,–,–,–,–,–,–
O=C(COc1ccc(S(=O)(=O)N2CCCCC2)cc1)NCc1cccnc1,35.0,–,–,–,–,–
Cc1nn(Cc2ccc(F)cc2)c2sc(C(=O)Nc3ccc(N4CCOCC4)cc3N3CCOCC3)cc12,–,76,–,–,–,–
CCOc1ccccc1NC(=O)c1ccc([N+](=O)[O-])cc1,–,–,–,–,–,–
CN(C)CC#CCCCCCCC#CCN(C)C,–,·,–,–,–,–
COc1ccc(-c2nnc(SCc3ccccn3)n2C)cc1,–,–,–,–,–,–
CCOC(=O)N1CCN(C(=O)c2ccc(OC(C)=O)cc2)CC1,–,–,–,–,–,–
O=C(/C=C/c1ccco1)Nc1ccccc1C(=O)O,–,52.2,–,–,–,–
COc1ccc(CCNC(=O)c2ccc(CNS(=O)(=O)c3cccc(Cl)c3)cc2)cc1OC,–,–,–,–,–,–
CC(C)(O)C#Cc1ccc(CN2CCN(C3CCCC3)C(CCO)C2)cc1 (centres undefined),–,–,–,–,–,–
C/C(Cn1nc([N+](=O)[O-])cc1C)=N\NC(=O)COc1c(Cl)cc(Cl)cc1Cl,–,–,–,–,–,–
O=Nc1c(O)n(Cc2ccc(Cl)c(Cl)c2)c2ccccc12,–,–,–,–,–,–
O=C(COC(=O)CCc1ccc(S(=O)(=O)N2CCOCC2)cc1)NC(=O)NC1CCCCC1,–,–,–,–,–,–
O=C1N/C(=C/c2ccc(Br)cc2)C(O)=C1C=NCc1ccccc1,–,–,54,–,–,–
CC(NC(=O)CSc1nnc(-c2cccnc2)n1N)c1ccccc1 (centres undefined),–,–,–,–,–,–
COc1ccc2c(c1)c(=O)oc1cc(O)ccc12,–,–,–,–,–,–
Cc1cc(-c2csc(NCc3ccccc3)n2)c(C)n1C,–,69.0,–,–,–,97.9
SMILES,p47phox inh,Mcl1-Noxa inh,Mcl1 Bid PPI,eIF4E-4G inh,Bim-Mcl-1,14-3-3 Bad inh
CC(C)Oc1cccc(C(=O)C2CCCN(C(=O)CCn3cnnn3)C2)c1 (centres undefined),–,–,–,–,–,–
CCOc1ccc(-c2ccc(/C=C3/C(=N)N4C=CSC4=NC3=O)o2)c([N+](=O)[O-])c1,–,129,89,–,–,84[fluorescence artefact?]
COc1cccc(OC)c1-c1nn2c(-c3cc(-c4ccccc4)n[nH]3)nnc2s1,54.4,–,–,–,·,–
Cc1cc(C(=O)N/N=C/c2ccc([N+](=O)[O-])o2)c(C)o1,56,–,–,–,·,–
Cc1cc(C)c(-c2cc(NC(=O)COC(=O)c3ccc(CO)cc3)n(-c3ccccc3)n2)cc1C,+,–,–,–,–,–
Cc1cc(C)c2c(=O)n(CC(=O)N3CCC(Cc4ccccc4)CC3)sc2n1,–,59,–,–,–,–
COc1ccccc1NC(=O)CSc1nnc(CCNC(=O)c2ccc(C)cc2)n1C,–,–,–,–,–,–
C#CCOCCOCCOCCNc1nc(N2CCN(C(=O)[C@H](CCCCN)n3cc(C(N)[C@H](C)CC)nn3)CC2)nc(N2CCN(C(=O)[C@H](CCC(=O)O)n3cc(C(N)[C@H](C)CC)nn3)CC2)n1 (some centres undefined),–,–,75,–,–,–

# High-throughput results as filed in PubChem.
